# Only a selection was taken, and the strongest signals are over-represented in it overall.
# B1: AAL (Agrocybe aegerita), Q6WY08 (protein)
# chain: MQGVNIYNISAGTSVDLAAPVTTGDIVTFFSSALNLNAGAGNPNNTTLNLFAENGAYLLHIAHRLQENVIIFNSRQPDGPWLVEQRVSDVANQFAGIDGKAMVTVFDHGDKYQVVINEKTVIQYTKQISGLTLSLSYNATEETSIFSTVVEAVTYTGLALEHHHHHH
# Legend:
# Test in all cases: glycan array binding signal (z-score within array); higher = stronger binding
# Details in all cases: glycan notation: IUPAC condensed, linker removed; mutation: F63H
# Gal(b1-6)Gal = biological target: Gal(b1-6)Gal
# In short: (§1)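 From the Consortium for Functional Glycomics database, 3228 arrays were curated, keeping only those whose protein sequence was available. Binding is given as a within-array Z-score averaged across arrays sharing a protein sequence and across linkers. Negative Z-scores can be read as non-binding.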
# Gal3S(b1-3)GlcNAc = biological target: Gal3S(b1-3)GlcNAc
# In short: as §1
# [1] = biological target: Gal3S(b1-3)[Fuc(a1-4)]GlcNAc
# In short: as §1
# Gal4S(b1-4)GlcNAc = biological target: Gal4S(b1-4)GlcNAc
# In short: as §1
# GalNAc(b1-3)GlcNAc = biological target: GalNAc(b1-3)GlcNAc
# In short: as §1
# [2] = biological target: Glc(a1-6)Glc(a1-6)Glc(a1-6)Glc
# In short: as §1
# GlcA(b1-6)Gal = biological target: GlcA(b1-6)Gal
# In short: as §1
# [3] = biological target: GlcA3S(b1-3)Gal(b1-4)GlcNAc(b1-2)Man
# In short: as §1
# [4] = biological target: GlcA3S(b1-3)Gal(b1-4)GlcNAc(b1-3)Gal(b1-4)Glc
# In short: as §1
# [5] = biological target: GlcNAc(a1-4)Gal(b1-4)GlcNAc(b1-3)Gal(b1-4)GlcNAc
# In short: as §1
# [6] = biological target: GlcNAc(b1-2)Man(a1-3)[GlcNAc(b1-4)][GlcNAc(b1-2)Man(a1-6)]Man(b1-4)GlcNAc(b1-4)[Fuc(a1-6)]GlcNAc
# In short: as §1
# GlcNAc(b1-3)Gal(b1-4)Glc = biological target: GlcNAc(b1-3)Gal(b1-4)Glc
# In short: as §1
# [7] = biological target: GlcNAc(b1-3)Gal(b1-4)GlcNAc(b1-3)Gal(b1-4)GlcNAc(b1-2)[GlcNAc(b1-3)Gal(b1-4)GlcNAc(b1-3)Gal(b1-4)GlcNAc(b1-6)]Man(a1-6)[GlcNAc(b1-3)Gal(b1-4)GlcNAc(b1-3)Gal(b1-4)GlcNAc(b1-2)Man(a1-3)]Man(b1-4)GlcNAc(b1-4)[Fuc(a1-6)]GlcNAc
# In short: as §1
# [8] = biological target: GlcNAc(b1-3)Gal(b1-4)GlcNAc(b1-3)Gal(b1-4)GlcNAc(b1-3)Gal(b1-4)GlcNAc(b1-2)Man(a1-3)[GlcNAc(b1-3)Gal(b1-4)GlcNAc(b1-3)Gal(b1-4)GlcNAc(b1-3)Gal(b1-4)GlcNAc(b1-2)Man(a1-6)]Man(b1-4)GlcNAc(b1-4)[Fuc(a1-6)]GlcNAc
# In short: as §1
# [9] = biological target: GlcNAc(b1-3)Gal(b1-4)GlcNAc(b1-3)Gal(b1-4)GlcNAc(b1-3)Gal(b1-4)GlcNAc(b1-3)Gal(b1-4)GlcNAc(b1-2)[GlcNAc(b1-3)Gal(b1-4)GlcNAc(b1-3)Gal(b1-4)GlcNAc(b1-3)Gal(b1-4)GlcNAc(b1-3)Gal(b1-4)GlcNAc(b1-6)]Man(a1-6)[GlcNAc(b1-3)Gal(b1-4)GlcNAc(b1-3)Gal(b1-4)GlcNAc(b1-3)Gal(b1-4)GlcNAc(b1-3)Gal(b1-4)GlcNAc(b1-2)Man(a1-3)]Man(b1-4)GlcNAc(b1-4)[Fuc(a1-6)]GlcNAc
# In short: as §1
# [10] = biological target: GlcNAc(b1-3)Gal(b1-4)GlcNAc(b1-3)[GlcNAc(b1-3)Gal(b1-4)GlcNAc(b1-3)]GalNAc
# In short: as §1
# GlcNAc(b1-3)Man = biological target: GlcNAc(b1-3)Man
# In short: as §1
# [11] = biological target: GlcNAc(b1-3)[GlcNAc(b1-4)][GlcNAc(b1-6)]GlcNAc
# In short: as §1
# [12] = biological target: GlcNAc(b1-3)[GlcNAc(b1-6)]GalNAc
# In short: as §1
# Kdn(a2-3)Gal(b1-3)GlcNAc = biological target: Kdn(a2-3)Gal(b1-3)GlcNAc
# In short: as §1
# [13] = biological target: Man(a1-2)Man(a1-2)Man(a1-6)[Man(a1-3)]Man
# In short: as §1
# Man(a1-2)Man(a1-3)Man = biological target: Man(a1-2)Man(a1-3)Man
# In short: as §1
# [14] = biological target: Neu5Ac(a2-3)Gal(b1-3)GalNAc(b1-4)Gal(b1-4)Glc
# In short: as §1
# [15] = biological target: Neu5Ac(a2-3)Gal(b1-3)GlcNAc
# In short: as §1
# [16] = biological target: Neu5Ac(a2-3)Gal(b1-3)[Fuc(a1-4)]GlcNAc(b1-3)Gal(b1-4)[Fuc(a1-3)]GlcNAc
# In short: as §1
# [17] = biological target: Neu5Ac(a2-3)Gal(b1-3)[GlcNAc(b1-6)]GalNAc
# In short: as §1
# [18] = biological target: Neu5Ac(a2-3)Gal(b1-4)GlcNAc(b1-2)[Neu5Ac(a2-3)Gal(b1-4)GlcNAc(b1-4)]Man(a1-3)[GlcNAc(b1-4)][Neu5Ac(a2-3)Gal(b1-4)GlcNAc(b1-4)Man(a1-6)]Man(b1-4)GlcNAc(b1-4)GlcNAc
# In short: as §1
# [19] = biological target: Neu5Ac(a2-3)Gal(b1-4)GlcNAc(b1-2)[Neu5Ac(a2-3)Gal(b1-4)GlcNAc(b1-6)]Man(a1-6)[Neu5Ac(a2-3)Gal(b1-4)GlcNAc(b1-2)Man(a1-3)][GlcNAc(b1-4)]Man(b1-4)GlcNAc(b1-4)GlcNAc
# In short: as §1
# [20] = biological target: Neu5Ac(a2-3)Gal(b1-4)GlcNAc(b1-6)[Gal(b1-3)]GalNAc
# In short: as §1
# [21] = biological target: Neu5Ac(a2-6)Gal(b1-4)GlcNAc(b1-2)Man(a1-3)[GlcNAc(b1-2)Man(a1-6)]Man(b1-4)GlcNAc(b1-4)GlcNAc
# In short: as §1
# [22] = biological target: Neu5Ac(a2-6)Gal(b1-4)GlcNAc(b1-3)Gal(b1-4)GlcNAc(b1-2)Man(a1-3)[Neu5Ac(a2-6)Gal(b1-4)GlcNAc(b1-3)Gal(b1-4)GlcNAc(b1-2)Man(a1-6)]GalNAc
# In short: as §1
# [23] = biological target: Neu5Ac(a2-6)Gal(b1-4)GlcNAc(b1-6)[Gal(b1-3)]GalNAc
# In short: as §1
# Neu5Gc(a2-3)Gal(b1-4)Glc = biological target: Neu5Gc(a2-3)Gal(b1-4)Glc
# In short: as §1
# [24] = biological target: Neu5Gc(a2-3)Gal(b1-4)[Fuc(a1-3)]GlcNAc
# In short: as §1
binder,measurement,setting,value
B1,glycan array binding signal (z-score),Gal(b1-6)Gal,-0.264
same,glycan array binding signal (z-score),Gal3S(b1-3)GlcNAc,-0.185
same,glycan array binding signal (z-score),[1],-0.366
same,glycan array binding signal (z-score),Gal4S(b1-4)GlcNAc,-0.569
same,glycan array binding signal (z-score),GalNAc(b1-3)GlcNAc,-0.08
same,glycan array binding signal (z-score),[2],-0.408
same,glycan array binding signal (z-score),GlcA(b1-6)Gal,0.43
same,glycan array binding signal (z-score),[3],14.9
same,glycan array binding signal (z-score),[4],12.7
same,glycan array binding signal (z-score),[5],-0.067
same,glycan array binding signal (z-score),[6],-0.109
same,glycan array binding signal (z-score),GlcNAc(b1-3)Gal(b1-4)Glc,1.42
same,glycan array binding signal (z-score),[7],0.909
same,glycan array binding signal (z-score),[8],0.906
same,glycan array binding signal (z-score),[9],0.818
same,glycan array binding signal (z-score),[10],0.58
same,glycan array binding signal (z-score),GlcNAc(b1-3)Man,-0.511
same,glycan array binding signal (z-score),[11],-0.568
same,glycan array binding signal (z-score),[12],-0.374
same,glycan array binding signal (z-score),Kdn(a2-3)Gal(b1-3)GlcNAc,-0.066
same,glycan array binding signal (z-score),[13],-0.576
same,glycan array binding signal (z-score),Man(a1-2)Man(a1-3)Man,-0.172
same,glycan array binding signal (z-score),[14],0.045
same,glycan array binding signal (z-score),[15],-0.26
same,glycan array binding signal (z-score),[16],-0.137
same,glycan array binding signal (z-score),[17],0.214
same,glycan array binding signal (z-score),[18],-0.283
same,glycan array binding signal (z-score),[19],1.54
same,glycan array binding signal (z-score),[20],0.404
same,glycan array binding signal (z-score),[21],-0.73
same,glycan array binding signal (z-score),[22],-0.58
same,glycan array binding signal (z-score),[23],0.137
same,glycan array binding signal (z-score),Neu5Gc(a2-3)Gal(b1-4)Glc,1.34
same,glycan array binding signal (z-score),[24],0.023

# — the supplement of paper PMC8728848
